Screening data as filed in PubChem.
NTR1 agonist = activates human neurotensin receptor 1. P30989. NTR1-U2OS beta-arrestin-GFP spot imaging, agonist mode. activation, % at 20 µM. 330,000 tested, 0.17% active. AID 493036;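 active = activation at or above 40% of the spot to cytoplasm intensity ratio, with at least 20 cells analyzed; inconclusive = wells under 20 cells, flagged as cytotoxic or low count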;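 also: 0% = DMSO without peptide and 100% = 100 nM NTR1 peptide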
Target sequence (P30989 whole entry, looked up): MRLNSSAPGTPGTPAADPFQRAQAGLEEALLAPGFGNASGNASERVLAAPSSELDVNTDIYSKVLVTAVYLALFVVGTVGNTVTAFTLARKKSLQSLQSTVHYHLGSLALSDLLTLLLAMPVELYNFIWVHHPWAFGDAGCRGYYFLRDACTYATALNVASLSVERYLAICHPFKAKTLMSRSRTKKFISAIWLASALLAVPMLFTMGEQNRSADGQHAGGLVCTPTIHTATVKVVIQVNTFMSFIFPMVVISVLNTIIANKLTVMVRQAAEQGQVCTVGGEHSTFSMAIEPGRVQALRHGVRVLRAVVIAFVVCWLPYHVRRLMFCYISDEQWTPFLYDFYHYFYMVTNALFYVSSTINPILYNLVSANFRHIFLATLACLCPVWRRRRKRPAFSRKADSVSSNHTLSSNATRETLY
ALR inh = inhibitors of human sulfhydryl oxidase ALR | P55789 | purified ALR, DTT oxidation, H2O2 HRP-luminol luminescence | inhibition, % (concentration not given with the values) | 290,000 tested, 3.8% active | AID 485317;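 active = mean replicate inhibition above about 79%, with every replicate also reaching it, limit read from the data; inconclusive = only one of the two criteria met; inactive = mean below limit and not every replicate reaching it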
UBC9 SUMO inh = blocks human SUMOylation mediated by UBC9; HTRF SUMOylation assay, SAE1/SAE2 + UBC9, in vitro; inhibition, % at 35 µM; 290,000 tested, 0.36% active; AID 2006; in the data active = inhibition above about 50%, passing the limit was not always enough; inconclusive = no clear call, values can overlap the other calls
Target sequence (P63279 whole entry, looked up): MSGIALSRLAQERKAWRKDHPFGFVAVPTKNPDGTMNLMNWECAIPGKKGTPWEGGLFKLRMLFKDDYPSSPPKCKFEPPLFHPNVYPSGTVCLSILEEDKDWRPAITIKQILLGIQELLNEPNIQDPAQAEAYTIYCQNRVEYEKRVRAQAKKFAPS
Cardio protect = protects H9c2 cardiomyocytes from peroxide injury; protection from H2O2 cell death, % at 20 µM; H2O2 injury protection, ATPLite, 2 h; 360,000 tested, 0.63% active;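 active = compounds giving at least 50% protection of heart cells from peroxide-induced death in the single-dose screen, raw or plate-pattern-corrected value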;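 also: 0% = DMSO wells with peroxide and 100% = DMSO wells without peroxide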
The depositor's hits bear a star; u = inconclusive; x = not tested or not shown; ! = not confirmed by another sample. This is a sample that favours compounds with a hit; in the whole collection about 3.9% have one here.

SMILES	NTR1 agonist	ALR inh	UBC9 SUMO inh	Cardio protect
COC(=O)C1=C(c2ccc(F)cc2F)C[C@@H]2CC[C@H]1N2C(=O)NCCOc1ccccc1Cl	0.6	-3.8	x	-2.9
COc1ccc(C(=O)C2CCCN(Cc3cccc(C)n3)C2)c(OC)c1 (stereo unspecified)	1.5	x	24.7	-6.9
CN(C)C(=O)Oc1noc2cc(Cl)ccc12	-0.8	-4.0	9.9	4.3
CCN1CCN(Cc2cc(Br)ccc2O)CC1	-1.7	2.1	-17.6	0.1
O=C(O)CCn1cc(C=C2C(=O)NC(=O)NC2=O)c(-c2cc3ccccc3oc2=O)n1	1.3	97.4*	-0.9	3.6
CNC(=O)Oc1ccc(N(C)C)cc1C(C)C	0.3	92.2*	8.7	2.8
C[C@]12CC[C@@H](O)CC1=CC(=O)C1C2CC[C@]2(C)C(=O)CCC12 (stereo partly specified)	1.7	4.9	x	-2.3
CCOC(=O)c1c(N)n(CCCOC(=O)c2ccco2)c2nc3ccccc3nc12	0.3	-27.1	36.2	-33.0
COc1ccc(C(=O)CC2(CC(=O)c3ccc(OC)cc3)C(=O)N(C)C(=O)N(C)C2=O)cc1	0.6	19.3	7.2	-3.4
CN1OC[C@@H]2COc3ccc4ccccc4c3[C@@H]21	1.7	-5.5	-5.1	-0.2
COc1ccc(NC(=O)c2cn(CCC#N)nc2-c2cccc([N+](=O)[O-])c2)cc1	1.3	2.1	6.6	-5.9
Cc1cc(/C=C2\C(=O)NC(=O)N(Cc3ccccc3)C2=O)c(C)n1-c1ccc(Cl)c(C(=O)O)c1	-0.2	70.0	59.1*	7.7
COc1cc2c(cc1O)CC1c3c(cc(O)c(OC)c3-2)CCN1C (stereo unspecified)	-0.1	98.9*	36.8	-5.1
Oc1ccc(C(=C(Cl)Cl)c2ccc(O)cc2)cc1	1.9	86.1*	-8.8	x
c1ccc2c(c1)Sc1ccccc1N2CC1CN2CCC1CC2 (stereo unspecified)	9.5	98.3*	7.7	2.1
C=C1C(=O)OC2CC(C)C3C=CC(=O)C3(C)C(O)C12 (stereo unspecified)	x	x	x	-16.9
CCCCCn1c(NC(=O)c2ccco2)c(C(=O)OCC)c2nc3ccccc3nc21	0.1	34.6	100.7*	-1.4
CSCCC(NC(=O)CCC(=O)OC1CC[C@H]2[C@@H]3CC[C@H]4CC(=O)CC[C@]4(C)[C@H]3CC[C@]12C)C(=O)O (stereo partly specified)	0.2	-2.2	10.3	0.8
CC/C(=N\NC(=S)Nc1ccccc1)c1c(O)[nH]c(=O)[nH]c1=O	1.9	99.2*	3.4	-7.2
CCOP(=O)(OCC)C(O)c1ccc(Br)cc1 (stereo unspecified)	-2.3	-8.4	-6.6	-25.3
CCC(=NC1CCN(Cc2ccccc2)CC1)c1c(O)[nH]c(=O)[nH]c1=O	-0.3	6.7	-0.7	-1.7
CCOC(=O)C1=Nc2ccccc2/C1=C\c1c(O)n(C)c(=O)n(C)c1=O	0.7	97.9*	18.7	-9.5
CN(C)c1ccc(/C=C/[N+](=O)[O-])cc1	10.9	97.6*	1.7	14.4
C/C(=N\Nc1ccccc1)c1c(O)n(Cc2ccccc2)c(=O)[nH]c1=O	2.1	98.3*	9.8	-4.8
CN(C)c1ccc(C(=O)c2ccc(N(C)C)cc2)cc1	3.5	7.9	13.1	-3.1
SMILES	NTR1 agonist	ALR inh	UBC9 SUMO inh	Cardio protect
CC1[C@H]2Cc3ccc(O)cc3[C@]1(C)CCN2C (stereo partly specified)	x	x	x	8.3
Cn1c(O)c(/C=N/NC(=O)c2ccncc2)c(=O)[nH]c1=S	0.7	19.1	18.2	5.5
CCCCNC(=O)c1c(N)n(CCCOC)c2nc3ccccc3nc12	9.3	x	99.1*	13.9
C/C(=N\NC(=O)c1ccccc1O)c1c(O)n(C2CCCCC2)c(=O)[nH]c1=O	0.5	7.9	x	2.0
O=C(N/N=C/c1c(O)n(CCC2=CCCCC2)c(=S)[nH]c1=O)c1ccccc1	1.3	50.4	-47.5	65.9*
Cc1ccc(S(=O)(=O)CC(C)(O)C(=O)Nc2cccc(C(F)(F)F)c2)cc1 (stereo unspecified)	-0.4	39.9	-19.7	-1.2
Cc1ccc(-c2nc(CS(=O)CC(=O)N3CCC4(CC3)OCCO4)c(C)o2)cc1 (stereo unspecified)	-1.0	99.2*	10.9	3.2
Cc1ccc(/C=C2\C(=O)NC(=O)N(Cc3ccccc3Cl)C2=O)o1	0.3	98.7*	5.2	4.1
Cc1ccc2c(c1)=C/C(=C\c1c(O)[nH]c(=S)[nH]c1=O)C(=O)N=2	-0.6	97.0*	2.2	x
C=C1[C@@H](C)[C@H]2[C@H](Cc3ccccc3)NC(=O)[C@]23OC(=O)/C=C/[C@H](O)CCC[C@@H](C)C/C=C/[C@H]3[C@@H]1O	3.7	x	12.3	79.3*
Cc1ccc2c(c1)CNc1ccccc1O2	-0.6	88.2*	2.5	-1.5
Cn1c(=O)c2c(nc(N/N=C/c3c(O)n(C4CCCCC4)c(=S)[nH]c3=O)n2C)n(C)c1=O	1.3	14.0	-11.9	67.7*
CC(C)(C)N1C(=O)NC(=O)/C(=C\c2ccc3c(c2)CCN3CCCCl)C1=O	0.1	90.2*	21.9	0.7
O=C1NC(=O)C(=Cc2ccc(-c3ccc(F)cc3O)o2)C(=O)N1	28.4	97.7*	7.0	8.6
Cc1ccc(N2C(=O)NC(=O)/C(=C\C=C\c3ccco3)C2=O)cc1	-1.2	54.6	45.5	24.1
Cc1ccc(C(=O)N[C@@H](C)CN2C3=NC[C@@H](Cc4ccccc4)N3C[C@H]2Cc2ccc(O)cc2)cc1Br	16.1	-6.2	-1.2	x
C/C(=N\Nc1ccccc1)c1c(O)n(-c2ccccc2)c(=O)[nH]c1=O	1.7	98.5*	7.5	-1.0
Cc1cc(/C=C2\C(=O)NC(=O)N(Cc3ccco3)C2=O)c(C)n1-c1ccc(O)cc1	1.0	4.9	61.6*	-2.4
C/C(=N\NC(=O)c1ccccc1O)c1c(O)n(Cc2ccccc2)c(=O)[nH]c1=O	1.2	14.0	16.6	15.2
CC(Cc1ccccc1Sc1ccc(O)cc1)N(C)C (stereo unspecified)	-1.1	99.0*	-0.9	11.9
CCOC(=O)c1ccccc1NC(=O)c1c(O)[nH]c(=S)[nH]c1=O	-1.3	91.6*	x	0.9
C/C(=N\NC(=O)c1ccccc1)c1c(O)n(C2CCCCC2)c(=O)[nH]c1=O	-0.2	93.1*	-6.1	-1.5
COC(=O)c1ccccc1OP1(=O)COc2ccccc2OC1	3.3	99.2*	20.6	2.5
CCN(CC)c1ccc(N=Cc2c(O)n(-c3cc(OC)ccc3OC)c(=O)[nH]c2=O)cc1	0.6	95.1*	-5.9	-5.8
O=C1NC(=S)N(C2CC2)C(=O)/C1=C/c1ccc2c(c1)CCN2CCCCl	x	97.9*	24.8	5.5
SMILES	NTR1 agonist	ALR inh	UBC9 SUMO inh	Cardio protect
COc1ccc(C2NCc3ccc4c(c3-n3cccc32)OCO4)cc1O (stereo unspecified)	0.9	x	-9.9	x
Cc1ccc2c(c1)=NC(=O)/C(=C/c1c(O)[nH]c(=O)[nH]c1=O)C=2	0.4	9.0	35.2	23.7
FC(F)(F)c1ccc(CNCCc2c[nH]c3ccccc23)cc1	0.2	6.3	1.4	7.4
C=CCN1C(=O)/C(=C/c2ccc3c(c2)CCCN3CCC)C(=O)NC1=S	2.3	99.1*	15.1	-5.1
c1cncc(C2Nc3cccc4cccc(c34)N2)c1	1.9	-7.8	63.3*!	-7.9
O=C1NC(=O)N(Cc2ccccc2Cl)C(=O)/C1=C/c1cccs1	22.1	96.9*	-4.6	-13.4
O=c1[nH]c(=O)n(Cc2ccco2)c(O)c1/C=N/N1CCCCCC1	-0.3	-2.0	20.9	-1.3
